Measurements as given in the supplement of paper PMC10127200.
Structures can show the parent of a compound that is named as a salt.

Assays:
Assay in all cases: Euclidean distance of Cell Painting phenotypic profile (signed KS, 77 features) to DMSO centroid (dimensionless distance); 5 or 10 uM (library dependent); higher = stronger phenotypic change vs DMSO (phenoactivity)
Details in all cases: 48 h
786-O = tested on: 786-O
In short: (§1)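 Five cancer lines and a healthy fibroblast line received library compounds at 10 or 5 uM (library-dependent, 0.1% DMSO final) for 48 h. Stained cells were imaged confocally at 20X (9 fields/well). Harmony extracted 77 features, each scored as a signed Kolmogorov-Smirnov statistic against same-plate vehicle wells. Profiles were plate-position corrected, correlation-weighted and replicate-averaged at the top dose. Phenoactivity is the Euclidean distance from each profile to the median vehicle profile.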

A549 = tested on: A549
In short: as §1

DU145 = tested on: DU145
In short: as §1

FB = tested on: FB
In short: as §1

HEPG2 = tested on: HEPG2
In short: as §1

OVCAR4 = tested on: OVCAR4
In short: as §1

Structure (SMILES)	Euclidean distance (786-O)	Euclidean distance (A549)	Euclidean distance (DU145)	Euclidean distance (FB)	Euclidean distance (HEPG2)	Euclidean distance (OVCAR4)
COc1ccc2cc3[n+](cc2c1OC)CCc1cc2c(cc1-3)OCO2 [Berberine]	1.31	1.85	0.876	1.96	1.57	1.4
CC(CN(C)C)CN1c2ccccc2Sc2ccccc21 (stereo unspecified) [Alimemazine Tartrate]	1.33	1.55	1.73	2.43	2.13	1.33
COC[C@H]1C[C@@H](c2nc(-c3ccc4c(c3)COc3cc5c(ccc6nc([C@@H]7CC[C@H](C)N7C(=O)[C@@H](NC(=O)OC)C(C)C)[nH]c65)cc3-4)c[nH]2)N(C(=O)[C@H](NC(=O)OC)c2ccccc2)C1 [Velpatasvir]	1.14	1.43	1.28	2.05	1.32	1.1
CCS(=O)(=O)c1cccc(-c2cc(C(=O)NC3CCN(C)CC3)c(C)c3[nH]c4ncc(C)cc4c23)c1	3.1	3.9	2.89	3.63	2.3	2.17
Cc1nn(-c2ccccc2)c(C)c1C=NN1CCN(Cc2ccccc2)CC1	1.24	1.25	0.724	0.733	1.16	1.34
CC(=O)O/N=C1\C(=O)N(Cc2cc(Cl)ccc2Cl)c2ccc(Cl)cc21	0.757	0.621	0.687	0.682	0.571	1.34
COc1ccc(C2=N[C@@H](c3ccc(Cl)cc3)[C@@H](c3ccc(Cl)cc3)N2C(=O)N2CCNC(=O)C2)c(OC(C)C)c1 [Nutlin-3]	1.4	3.54	1.03	2.68	2.58	1.17
CC1(C)CC[C@]2(NC(=O)C(C)(F)F)CC[C@]3(C)[C@H](C(=O)C=C4[C@@]5(C)C=C(C#N)C(=O)C(C)(C)[C@@H]5CC[C@]43C)[C@@H]2C1 [Omaveloxolone (RTA-408)]	6.36	4.96	6.92	7.18	5.59	6.32
COc1cccc(CCc2ccccc2OCC(CN(C)C)OC(=O)CCC(=O)O)c1 (stereo unspecified) [Sarpogrelate hydrochloride]	0.73	1.36	0.739	1.27	0.99	1.63
COc1ccc(-c2ccc3cc(C(=O)O)ccc3c2)cc1C12CC3CC(CC(C3)C1)C2 [Adapalene]	1.76	2.58	1.39	2.18	1.73	2.03
CN1CCN(S(=O)(=O)c2ccc(-c3cnc(N)c(C(=O)Nc4cccnc4)n3)cc2)CC1	3.21	3.47	1.43	1.66	1.34	3.18
CCCc1nn(C)c2c(=O)[nH]c(-c3cc(S(=O)(=O)N4CCN(C)CC4)ccc3OCC)nc12 [Sildenafil Mesylate]	1.12	0.763	0.989	1	0.692	0.995
Oc1ccc(Cl)c2cccnc12 [Cloxiquine]	1.62	2.13	1.92	2.66	1.62	1.97
Cc1nccn1CCC(C(N)=O)(c1ccccc1)c1ccccc1 [Imidafenacin]	0.703	1.19	1.34	1.02	0.727	1.42
C[C@@H]1C/C=C/C=C/C=C/C=C/[C@H](O[C@@H]2O[C@H](C)[C@@H](O)[C@H](N)[C@@H]2O)C[C@@H]2O[C@](O)(C[C@@H](O)C[C@H]3O[C@@H]3/C=C/C(=O)O1)C[C@H](O)[C@H]2C(=O)O [Natamycin]	1.51	0.972	1.07	1.11	1.14	1.02
COc1cc(-c2ncn(/C=C\C(=O)OC(C)C)n2)cc(C(F)(F)F)c1	3.51	3.05	3.45	3.74	2.56	4.53
Cc1cc2c(F)c(Oc3ncnn4cc(OC[C@@H](C)O)c(C)c34)ccc2[nH]1	2.22	1.25	1.36	1.71	1.24	1.6
CCN1C[C@H](C)n2c(c(O)c3c(=O)n(Cc4ccc(F)c(Cl)c4)nc(C(=O)NC)c32)C1=O	1.08	0.61	1.05	0.927	0.645	1
Cc1[nH]c(=O)c(C#N)cc1-c1ccc2nccn2c1 [Olprinone]	1.08	1.07	0.61	1.08	0.547	1.11
C[N+]1(C)CCC(=C(c2ccccc2)c2ccccc2)CC1 [Diphemanil Methylsulfate]	1.08	0.915	1.02	0.946	0.465	1.83
O=C(O)COc1nn(Cc2ccccc2)c2ccccc12 [Bendazac]	1.07	0.905	1.13	1.39	0.558	1.32

Structure (SMILES)	Euclidean distance (786-O)	Euclidean distance (A549)	Euclidean distance (DU145)	Euclidean distance (FB)	Euclidean distance (HEPG2)	Euclidean distance (OVCAR4)
CCC(=O)O[C@]1(C(=O)CCl)[C@@H](C)C[C@H]2[C@@H]3CCC4=CC(=O)C=C[C@]4(C)[C@@]3(F)[C@@H](O)C[C@@]21C [Clobetasol propionate]	1.31	2.17	2.55	2.08	0.79	1.96
Nc1ncnc2c1ncn2[C@@H]1O[C@H](CO)[C@@H](O)[C@H]1O [Adenosine]	1.13	2.77	1.12	0.92	0.753	1.22
O=NN(CCCl)C(=O)NCCCl [Carmustine]	1.97	0.741	1.29	0.896	0.515	0.875
O=C(O[C@@H]1C[C@@H]2C[C@H]3C[C@H](C1)N2CC3=O)c1c[nH]c2ccccc12 [Dolasetron Mesylate]	1.12	0.793	0.963	1.17	0.558	1.22
O=C1CN(/N=C/c2ccc(-c3ccc([N+](=O)[O-])cc3)o2)C(=O)N1 [Dantrolene sodium]	0.573	0.503	1.37	0.968	0.758	1.01
CC(C)(O)CNc1nc(Nc2ccnc(C(F)(F)F)c2)nc(-c2cccc(C(F)(F)F)n2)n1 [Enasidenib (AG-221)]	1.17	0.727	1.69	1.4	1.82	1
COc1cccc2cc(-c3nc([C@H]4CC[C@H](C(=O)O)CC4)n4ncnc(N)c34)[nH]c12	2.33	2.18	1.44	3.76	2.92	3.56
NCCCC[C@H](NC(=O)[C@@H](NC(=O)[C@H](Cc1c[nH]c2ccccc12)NC(=O)[C@H](CCCCN)NC(=O)[C@H](CCCCN)NC(=O)[C@H](Cc1c[nH]c2ccccc12)NC(=O)[C@H](Cc1c[nH]c2ccccc12)NC(=O)[C@H](CCCCN)NC(=O)[C@@H](N)CCCCN)C(c1ccccc1)c1ccccc1)C(N)=O	4.67	1.24	1.35	1.8	1.2	2.23
Cc1ccc(NC(=O)c2ccc(CN3CCN(C)CC3)cc2)cc1Nc1nccc(-c2cccnc2)n1 [Imatinib Mesylate (STI571)]	1.63	2	1.67	2.28	1.61	1.55
O=C1c2cccc3c2[C@H](CCC3)CN1[C@@H]1CN2CCC1CC2 [Palonosetron HCl]	1.56	0.602	0.971	0.972	1.29	1.22
COc1ccc(C(=O)NCc2ccc(OCCN(C)C)cc2)cc1OC [Itopride hydrochloride]	1.63	0.807	0.903	0.871	1.09	0.695
CC(C)/N=c1\cc2n(-c3ccc(Cl)cc3)c3ccccc3nc-2cc1Nc1ccc(Cl)cc1 [Clofazimine]	1.02	1.1	0.808	1.7	0.662	1.05
CC(=O)Nc1cccc(-n2c(=O)n(C3CC3)c(=O)c3c(Nc4ccc(I)cc4F)n(C)c(=O)c(C)c32)c1	3.52	3.28	3.33	3.79	1.56	1.94
COCCc1ccc(OCC(O)CNC(C)C)cc1 (stereo unspecified) [Metoprolol Tartrate]	0.573	0.762	0.69	0.67	0.507	0.885
O=C(CCc1ccc(O)cc1)c1c(O)cc(O)cc1O[C@@H]1O[C@H](CO)[C@@H](O)[C@H](O)[C@H]1O [Phlorizin]	0.911	1.18	0.673	0.849	1.02	0.783
Cc1cc(-c2ccccc2)nnc1NCCN1CCOCC1 [Minaprine dihydrochloride]	0.893	1.02	0.918	1.32	0.555	1.06
CNC(=O)c1cccc(-c2ccc3c(N4CCOC[C@@H]4C)nc(N4CCOC[C@@H]4C)nc3n2)c1	4	3.14	2.52	4.98	4.09	4.15
CN(C)CC[C@H](CSc1ccccc1)Nc1ccc(S(=O)(=O)NC(=O)c2ccc(N3CCN(Cc4ccccc4-c4ccc(Cl)cc4)CC3)cc2)cc1[N+](=O)[O-]	0.812	2.83	1.36	0.853	0.522	1.01
Cc1cccc(C)c1NC(=O)c1cc(S(N)(=O)=O)c(Cl)cc1O [Xipamide]	1.51	0.665	0.648	1.08	0.576	1.08
c1ccc2c(c1)CCCC2C1=NCCN1 (stereo unspecified) [Tetryzoline]	1.41	0.369	0.804	1.09	0.572	0.896
